Results taken from PubChem BioAssay.
Calls of active or inactive are those of the source.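 Rule for the calls, unless noted: active = compounds lowering colon cancer cell viability after pretreatment blocking the GSK3B kinase; inactive = the rest.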

Columns and labels:
[1] = Wnt pathway potentiators raising nuclear beta-catenin – imaging, WNT3A-conditioned medium, mouse C2C12, NPC library, primary screen (AID 1117326; in the data active = nuclear beta-catenin stimulation mostly above about 4.2%, no sharp cut-off; inactive = mostly below about 10%; note: reference of the scale not given here); settings: stronger effect = higher value
[2] = stimulators of insulin release from INS-1E, primary screen, cell-based, 5 mM glucose, NPC library (AID 1117329;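 active = compound raises insulin release from rat beta cells at 5 mM glucose, no numeric limit stated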; note: reference of the scale not given here); settings: rat INS-1E insulin secretion, at 10 µM, stronger effect = higher value
[3] = growth inhibition of GSK3B-pretreated HCT116 cells – cell-based, CellTiter-Glo, 0.2 to 20 µM (AID 1117336); settings: HCT116 viability after GSK3B inhibitor, at 20 µM, stronger effect = higher value
[4] = inhibition of endothelial tube formation, primary screen, imaging, VEGF stimulated, CD31 staining, tube area, NPC library (AID 1117340;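 active = compound that reduces growth-factor-driven endothelial tube area in a mixed cell culture, no cutoff stated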); settings: VEGF-stimulated ADSC/ECFC co-culture, at 10 µM, stronger effect = higher value
[5] = GLP1 release stimulators, primary, NCI-H716, NPC library (AID 1117341;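 active = compound raises GLP1 secretion from the human gut endocrine cells, with no numeric limit stated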; note: reference of the scale not given here); settings: NCI-H716 cells, at 10 µM, stronger effect = higher value
[6] = HCT116 colon cancer cell growth inhibition, primary screen, CellTiter-Glo luminescence, NPC library (AID 1117342;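 active = compounds that lower survival of HCT116 colon cancer cells in the luminescence readout, no numeric limit stated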); settings: at 20 µM (top of the series)
[7] = reduced SW480 viability measured with CellTiter-Glo, NPC library, primary (AID 1117343;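 active = compounds that lower viability of the colon cancer cells in the luminescence readout, with no numeric limit stated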); settings: CellTiter-Glo luminescence; at 20 µM (top of the series)
[8] = NPC library primary testing for decreased DLD-1 cell viability via CellTiter-Glo (AID 1117346;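 active = compounds that lower survival of DLD-1 colon cancer cells in the luminescence readout, no cutoff given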); settings: DLD-1 viability, CellTiter-Glo luminescence; at 20 µM (top of the series)

Structure (SMILES) | nuclear beta-catenin stimulation ([1]; at 10 µM) | nuclear beta-catenin stimulation ([1]; stimulation, at 2 µM) | insulin secretion stimulation [2] | viability decrease [3] | tube area decrease [4] | GLP1 secretion stimulation [5] | inhibition of viability [6] | viability decrease (inhibition) [7] | viability decrease (inhibition) [8]
O=S(=O)(O)c1ccc2nc(-c3ccccc3)[nH]c2c1 | 0.1% (inactive) | 0.5% | -0.6% (inactive) | 5.35% (inactive) | -26.3% (inactive) | 1.9% (inactive) | 6.9% (inactive) | 10.6% (inactive) | -0.25% (inactive)
CCCCCCCCCCCCCCCC[N+](C)(C)Cc1ccccc1 | 38.6% (inactive) | 0.7% | 1% (inactive) | 99.3% (active) | 109% (active) | -4.3% (inactive) | 99.2% (active) | 101% (active) | 102% (active)
CCOC(=O)C(=O)CCc1ccccc1 | 0.7% (inactive) | 2% | 2.2% (inactive) | -4.7% (inactive) | -7.2% (inactive) | 5% (inactive) | 10.3% (inactive) | -2.4% (inactive) | 1% (inactive)
Oc1ccccc1-c1nnco1 | 0.3% (inactive) | -0.2% | 3.2% (inactive) | -2.4% (inactive) | -3.9% (inactive) | -0.1% (inactive) | 12.2% (inactive) | 22.1% (inactive) | -0.7% (inactive)
Cc1ccc(C(=O)C(=O)O)cc1C | 1% (inactive) | 1.8% | 2.9% (inactive) | -10.8% (inactive) | -6.7% (inactive) | -3.1% (inactive) | -6.7% (inactive) | 17.4% (inactive) | -5% (inactive)
CN[C@H](CC(C)C)C(=O)N[C@H]1C(=O)N[C@@H](CC(N)=O)C(=O)N[C@H]2C(=O)N[C@H]3C(=O)N[C@H](C(=O)N[C@H](C(=O)O)c4cc(O)cc(O)c4-c4cc3ccc4O)[C@H](O)c3ccc(c(Cl)c3)Oc3cc2cc(c3O[C@@H]2OC(CO)[C@@H](O)[C@H](O)[C@@H]2O[C@H]2C[C@](C)(N)[C@H](O)[C@H](C)O2)Oc2ccc(cc2Cl)[C@H]1O (stereo partly specified) | -0.7% (inactive) | 2.4% | -0.1% (inactive) | -6.3% (inactive) | 7.3% (inactive) | -0.9% (inactive) | -1.3% (inactive) | 5% (inactive) | -10% (inactive)
c1ccc2c(c1)CCc1ccccc1N2 | 0.8% (inactive) | 2.8% | 0.55% (inactive) | 8.3% (inactive) | -22.5% (inactive) | 2% (inactive) | -2.9% (inactive) | -16.7% (inactive) | -6.2% (inactive)
COc1cc2c(cc1OC)C(=O)CC2 | 0.3% (inactive) | 2% | 0.2% (inactive) | -1.6% (inactive) | 3.8% (inactive) | 3.1% (inactive) | -8.1% (inactive) | 4.2% (inactive) | 14.9% (inactive)
C[C@H](CCC(=O)O)[C@H]1CC[C@H]2[C@H]3[C@@H](CC[C@]12C)[C@@]1(C)CC[C@@H](O)C[C@H]1C[C@@H]3O | -1.6% (inactive) | 0.2% | 1% (inactive) | -8.5% (inactive) | -26.9% (inactive) | -1.3% (inactive) | 7.3% (inactive) | 6.1% (inactive) | -6.8% (inactive)
c1ccc(OCc2ccc(CCCN3CCOCC3)cc2)cc1 | -1% (inactive) | 0.3% | 4.5% (inactive) | 32.1% (inactive) | 14% (inactive) | -0.1% (inactive) | 54.5% (active) | 34.7% (active) | 19.4% (inactive)
CCCCC(=O)OCC(=O)[C@H]1[C@H](C)C[C@H]2[C@@H]3C[C@H](F)C4=CC(=O)C=C[C@]4(C)[C@@]3(F)[C@@H](O)C[C@@]21C | -1.1% (inactive) | -1.4% | 13.7% (inactive) | -7.2% (inactive) | -11.7% (inactive) | 0.8% (inactive) | 17.1% (inactive) | -15.9% (inactive) | -9.9% (inactive)
C[C@@H]1C[C@H]2[C@@H]3CCC4=CC(=O)C=C[C@]4(C)[C@@]3(F)[C@@H](O)C[C@]2(C)[C@@]1(O)C(=O)COC(=O)c1ccncc1 | 2.8% (inactive) | 2.8% | -1% (inactive) | -41.3% (inactive) | -2.4% (inactive) | -1.9% (inactive) | -4.43% (inactive) | 5.8% (inactive) | -18.6% (inactive)
O=C(Nc1ccc(Cl)cc1)Nc1ccc(Cl)c(C(F)(F)F)c1 | 25.5% (inactive) | -0.2% | -0.8% (inactive) | 99.4% (active) | 108% (active) | -3.9% (inactive) | 99.3% (active) | 102% (active) | 102% (active)
O=C(NCN1CCOCC1)c1cnccn1 | 1.4% (inactive) | 0.7% | 0.2% (inactive) | 15.3% (inactive) | 7.8% (inactive) | -2.9% (inactive) | 29.4% (inactive) | 40.1% (inactive) | 8.3% (inactive)
N=C(N)n1cccn1 | 0.3% (inactive) | 0% | 9.4% (inactive) | -5.8% (inactive) | 4.7% (inactive) | -3.7% (inactive) | 6.5% (inactive) | 16.1% (inactive) | -2.6% (inactive)
O=C(CN1CCN(Cc2ccc3c(c2)OCO3)CC1)N1c2ccccc2Sc2ccccc21 | 0.2% (inactive) | 2.2% | 7.5% (inactive) | 63.5% (active) | 7.5% (inactive) | 16.3% (inactive) | 67.4% (active) | 126% (active) | 76.8% (active)
COc1cc(O)cc(O)c1 | 1.6% (inactive) | -0.2% | 4.5% (inactive) | -4.6% (inactive) | 10.6% (inactive) | -9.8% (inactive) | 7.93% (inactive) | 4% (inactive) | -9.1% (inactive)
OC1(c2ccccc2)CCNCC1 | 0.2% (inactive) | 0.6% | -0.5% (inactive) | 6% (inactive) | -1% (inactive) | 6.9% (inactive) | 12.8% (inactive) | 5.3% (inactive) | 11.1% (inactive)
CC(C)C[C@@H](N)C(=O)O | 3.4% (inactive) | 1.7% | -0.8% (inactive) | -7.15% (inactive) | 11.2% (inactive) | 0.3% (inactive) | 9.1% (inactive) | 3.6% (inactive) | -1.8% (inactive)
C=CCNCCCCCC[N+](C)(C)C | -1.4% (inactive) | 0.4% | -0.9% (inactive) | -5.7% (inactive) | -1.9% (inactive) | -0.6% (inactive) | -3.1% (inactive) | -2.3% (inactive) | -2.3% (inactive)
CCN(CC)C(=O)C1CN2CCc3cc(OC)c(OC)cc3C2CC1OC(C)=O (stereo unspecified) | -1.5% (inactive) | 1.3% | 3.5% (inactive) | -0.1% (inactive) | 1.2% (inactive) | 10.9% (inactive) | 17.1% (inactive) | 6.1% (inactive) | -4.5% (inactive)
O=C(O)COc1nn(Cc2ccccc2)c2ccccc12 | -0.5% (inactive) | 2.2% | -0.7% (inactive) | 3.8% (inactive) | -13% (inactive) | 1.7% (inactive) | 8.1% (inactive) | 12.1% (inactive) | 8.6% (inactive)
CC(=O)/C=C/C=C1/C2CCC(C2)C1(C)C (stereo unspecified) | 1.2% (inactive) | 3.3% | 0.6% (inactive) | -80% (inactive) | -0.7% (inactive) | 0.1% (inactive) | -1.1% (inactive) | 27% (inactive) | -15.2% (inactive)
Oc1ccccc1 | -0.4% (inactive) | 0.2% | -0.2% (active) | -6.9% (inactive) | -36.6% (inactive) | 0.5% (inactive) | -11.1% (inactive) | 42.7% (inactive) | 0.9% (inactive)
NS(=O)(=O)c1cc2c(cc1Cl)CN(C1CCCCC1)C2=O | -0.9% (inactive) | -0.3% | -0.2% (inactive) | -0.4% (inactive) | -3.4% (inactive) | 1.4% (inactive) | -2.17% (inactive) | -0.2% (inactive) | -3.8% (inactive)
CC(C)C(=O)Nc1cccc(C(F)(F)F)c1 | 1% (inactive) | 1.2% | 2.1% (inactive) | 9.3% (inactive) | -5.2% (inactive) | 4.8% (inactive) | 0.9% (inactive) | -24.6% (inactive) | -1% (inactive)
OC1(c2ccc(Cl)cc2)CCNCC1 | -0.1% (inactive) | -1.2% | 6.1% (inactive) | 13.1% (inactive) | 7.8% (inactive) | 1.3% (inactive) | 23.2% (inactive) | 30.5% (inactive) | 8.8% (inactive)
CCOc1ccc(C(=O)OCCN(CC)CC)cc1 | -1% (inactive) | -1.4% | -0.6% (inactive) | 6.1% (inactive) | -2.2% (inactive) | 1.9% (inactive) | 43.8% (inactive) | 20.4% (inactive) | 8.4% (inactive)
O=C(O)c1ccccn1 | 1.7% (inactive) | 0.9% | -0.2% (inactive) | 31.1% (inactive) | -6.5% (inactive) | 1.3% (inactive) | -1.6% (inactive) | 10.7% (inactive) | 22% (inactive)
